High-throughput results (PubChem BioAssay)
GLS inhibitor = inhibitors of human glutaminase (GLS); O94925; GLS enzymatic activity, qHTS titration; Potency, µM (highest dose often 45.5 µM), usual class: inhibitors; 0.21% of 410,000 active; AID 624170
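hKGA in 45 mM KH2PO4 (pH 8.2), 0.02% Tween-20 with compound, then 1mM L-Glutamine (stock as added) plus glutamate oxidase/HRP/Amplex red coupling mix. Fluorescence read initially and after 30 min at RT; signal change reflects glutamate formation.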
JMJD2A Tudor inh = inhibitors of human JMJD2A Tudor domain; O75164; AlphaScreen JMJD2A-Tudor / H3K4me3 peptide binding; Potency, µM (series often up to 114 µM), hits mostly inhibitors; 4.4% of 390,000 active; further: nearly all actives have a fitted effect of over 50% in size
BAZ2B inh = blocks human BAZ2B. AlphaScreen BAZ2B-H3K14Ac peptide displacement. 4.4% of 360,000 active. Potency, µM (doses to about 114 µM), actives largely listed as inhibitors. Q9UIF8; further: nearly all actives have a fitted effect of over 60% in size
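Complex of BAZ2B and biotin-H3K14Ac (50 nM apiece) forms over 30 min at RT, then faces library compounds up to 110 uM for another 30 min; AlphaScreen beads added, 20 min dark incubation, luminescence read.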
G9a inh = G9a (human) methyltransferase inhibition. G9a H3K9 monomethylation, AlphaScreen, 2 h. Q96KQ7. Potency, µM (top dose mostly 102 µM), actives largely listed as inhibitors. 8.8% of 350,000 active; further: nearly all actives have a fitted effect of over 75% in size
Target sequence (Q96KQ7 913-1193 limits assumed): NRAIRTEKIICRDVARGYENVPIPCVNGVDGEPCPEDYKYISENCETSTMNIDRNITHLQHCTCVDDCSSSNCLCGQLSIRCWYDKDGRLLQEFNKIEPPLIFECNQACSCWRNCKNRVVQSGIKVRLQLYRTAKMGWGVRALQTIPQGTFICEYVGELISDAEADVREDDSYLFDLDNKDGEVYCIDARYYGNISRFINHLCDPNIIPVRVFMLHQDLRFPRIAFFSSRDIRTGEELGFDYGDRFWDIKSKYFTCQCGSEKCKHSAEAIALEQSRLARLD
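Using a bead-based AlphaScreen, monomethylated H3K9 product from 2 h room-temperature reactions (G9a 20 nM, peptide 500 nM, SAM 20 uM) was detected with 0.5 ug/mL rabbit anti-H3K9me1 antibody.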
HP1b binding inh = blocks HP1-beta chromodomain binding to methylated histone tails; P83916; AlphaScreen HP1-beta / biotin-H3K9me3 peptide binding; Potency, µM (top dose mostly 114 µM), usual class: inhibitors; 0.56% of 390,000 active; AID 540317; further: nearly all actives have a fitted effect of over 70% in size
Target sequence (P83916 whole entry, looked up): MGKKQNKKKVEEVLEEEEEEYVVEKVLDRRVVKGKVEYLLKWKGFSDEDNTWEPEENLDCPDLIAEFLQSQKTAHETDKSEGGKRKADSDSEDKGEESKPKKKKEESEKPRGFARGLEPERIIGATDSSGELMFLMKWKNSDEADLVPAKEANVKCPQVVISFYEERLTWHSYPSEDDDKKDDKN
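Compound inhibition of the preformed complex between 50 nM HP1-beta and 50 nM biotinylated H3K9me3 peptide was read by AlphaScreen. Buffer was PBS pH 7.4 with 0.01% Tween-20. Incubations ran 30 min at room temperature, with 10 ug/mL donor/acceptor beads.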
Hits are given with their value; 0 = inactive; ? = inconclusive; - = no result given; ! = a repeat was not active; [ ] = remark or other dose. Sampled rows, rich in hits. Any-hit rate of the full collection: about 10%. The call rests on the fitted dose curve; in most records, active means well fitted curve in the direction sought with a large enough effect; inconclusive means small, poorly fitted or top-dose-only effect, or another doubt; inactive means no such curve, though single readings can be large; an effect the other way counts as inactive or inconclusive.

SMILES	GLS inhibitor	JMJD2A Tudor inh	BAZ2B inh	G9a inh	HP1b binding inh
NS(=O)(=O)c1ccc(-c2c(-c3ccccc3)sc3ccccc23)cc1	0	79.4µM	56.2µM	0[0.501 µM]	0
Cc1ccc2cc(CN(CCO)Cc3nnnn3Cc3ccc(F)cc3)c(=O)[nH]c2c1	0	0	0	31.6µM	0
O=C(COC(=O)c1ccc2c(c1[N+](=O)[O-])C(=O)c1ccccc1C2=O)NC1CC1	0	0	0	35µM	0
O=C1/C(=C/c2ccc([N+](=O)[O-])cc2)CCc2ccccc21	-	-	32µM	?	-
Cc1c(N2C(=O)c3ccc4c5c(ccc(c35)C2=O)CC4)c(=O)n(-c2ccccc2)n1C	?	?	56.2µM	50.1µM	?
CCCn1nnc(NC(=S)NC(=O)c2cccs2)n1	0	7.9µM	0	14µM	0
COc1ccc(Cc2nnc(SC(C)C(=O)Nc3ccc(F)cc3Cl)o2)cc1 (centres undefined)	0	0	0	0	0
COC1=C/C(=C/c2c(N)n3nc(CC(=O)N4CCCC4)sc3nc2=O)C=CC1=O	0	0	0	?	0
NS(=O)(=O)c1ccc(CCNC(=O)CSc2ccccc2)cc1	0	0[11.4 µM]	0	0	0
CCN(CC)CCOc1ccccc1OC	0	1.3µM	0	22µM!	?
COc1ccc(C)cc1NC(=O)CC(=O)Nc1ccc2nc3n(c(=O)c2c1)CCCCC3	0	?	?	?	0
CCN(CC)C(=O)Cn1nnc(-c2ccc(C)o2)n1	0	0	0	4µM	0
CCc1nnc(NC(=O)c2nc(SCc3ccc(F)cc3)ncc2Cl)s1	0	0	0	?	0
CCCCCCCC/C=C\CCCCCCCC(=O)NCCc1ccc(O)c(O)c1	0	35.5µM	0	?	0
CSc1ccccc1OCc1cc(C(=O)N(C)Cc2nonc2C)no1	0	0	0	0	0
COCC(C)NCc1cccc2ccccc12 (centres undefined)	0	32µM	0	32µM	0
Cc1cccc(-n2ncc(C(=O)NCc3ccccn3)c2C2CCN(C(=O)OC(C)(C)C)CC2)c1	0	0	0	0	0
O=C(c1n[nH]c2ccccc12)N1CCCCC1	?	0	0	0	0
Cc1ccc2c(CC(=O)NCCc3ccc(S(N)(=O)=O)cc3)coc2c1	0	44.7µM	0	0[12.7 µM]	0
CCOC(=O)CN1NC2(CCCCCC2)NC1=S	0	50.1µM	0	-	0
O=C(NCc1ccc(F)cc1)c1cc(C2CCCN(S(=O)(=O)c3ccccc3)C2)on1 (centres undefined)	0	-	-	-	-
C(=C\c1ccccc1)/C=N/N1CCN(Cc2ccccc2)CC1	0	50µM	35µM	45µM	?
CCOc1ccc(N2C(=O)CC(Cc3cc(C)cc(C)c3)C2=O)cc1 (centres undefined)	0	0	0	-	0
CNC(C)C(=O)NC(C(=O)N1CCCC1C(=O)NNc1ccccc1)C(C)C (centres undefined)	0	?	?	0[2.33 µM]	0
Oc1ccc2ccccc2c1/C=N/c1nc2c(s1)CCCC2	0	50µM	0	1.4µM	?
SMILES	GLS inhibitor	JMJD2A Tudor inh	BAZ2B inh	G9a inh	HP1b binding inh
O=C(COC(=O)c1ccncc1)Nc1cc(Cl)c(Cl)cc1Cl	-	-	?	0	-
CC1=C(c2ccc(C)cc2)S(=O)(=O)NC1=NCCCN1CCN(c2ccc(F)cc2)CC1	0	0	0	?	0
Oc1ccc2ccccc2c1C=Nc1ccccc1-c1nc2ccccc2[nH]1	0	?	0	7.08µM	?
CS(=O)(=O)Nc1ccc(C2=NN(C(=O)c3ccco3)C(c3ccccc3F)C2)cc1 (centres undefined)	0	0	-	50µM	0
O=c1cc(O)c2sc(Nc3ccc(Cl)c(F)c3)nc2[nH]1	?	0	?	?	0
CCCCN(C(=O)c1ccc2c(c1)OCO2)c1c(N)n(CCCC)c(=O)[nH]c1=O	0	0	0	0	0
Cc1ccc(CNC(=O)c2oc3ccc(S(=O)(=O)N4CCC(C)CC4)cc3c2C)cc1	0	0	0	0	0
CCn1c(=O)n(CC)c2cc(N3CCCC3)c(NC(=O)c3cc(Cl)ccc3OC)cc21	0	50.1µM	25.1µM	39.8µM	?
O=C(c1ccc2c(=O)n(CCc3ccccc3)c(=O)[nH]c2c1)N1CCN(c2ccc(Cl)cc2)CC1	0	0	0	0	0
CN(C)CCCNc1ncnc2sc(-c3ccccc3)cc12	0	5.6µM	56µM	?	?
COc1ccc(NC(=S)NNC(=O)c2ccc(S(=O)(=O)N3CCOCC3)cc2)cc1	0	0	0	40µM	0
O=C(CN1C(=O)C2(SCC(=O)N2c2cccc(Cl)c2)c2ccccc21)NC1CCCCC1 (centres undefined)	0	0	0	0	0
CC(N)C(=O)NC(C(=O)N1CCCC1C(=O)NC(c1ccccc1)c1ccccc1)C(C)C (centres undefined)	0	89µM	0	0[2.33 µM]	0
